# High-throughput results deposited in PubChem by National Center for Advancing Translational Sciences (NCATS).
# HBB splice mod = hemoglobin beta splicing modulation; HBB splicing reporter cell assay, activation; EGFP reporter with mutant IVS2-654 intron; response scale: normalised to 500 nM splice-correcting PNA; Potency, µM (highest dose often 46.1 µM), without a hit: at the highest dose activation, actives largely listed as activators; 0.06% of 65,000 active; note: potency is the fitted concentration of half-maximal effect; 0% is about no effect
#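 HeLa cells stably expressing EGFP interrupted by mutant beta-globin intron 2 (IVS2-654), 500/well in 2% FCS. Treated with compound for 2 days at 37C. Splicing correction scored as total well GFP intensity (488 nm excitation, 500-520 nm emission); 500 nM antisense PNA served as control.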
# IkB sig inh = IkB pathway inhibition in ABC-DLBCL cells; ABC-DLBCL IkBa-CBG/CBR dual luciferase ratio, 4 h; response scale: scaled: untreated 0%, proteasome inhibitor 100%; Potency, µM (doses to about 57.1 µM), for inactives: at the top dose IkBa stabilization activation; 0.04% of 110,000 active; active = well fitted curve in the direction sought with a large enough effect in the signal ratio, not every such curve was filed as active; inconclusive = small, poorly fitted or top-dose-only effect, or a change in a side signal; the % refers to the signal ratio;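 note: potency is the fitted concentration of half-maximal effect; the direction sought is a rising ratio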
#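 Luminescence ratio of IκBα-fused green versus native red beetle luciferase in OCI-Ly3 cells, 4 h post-doxycycline with compound; red signal alone, scaled from basal (0%) to zero light (-100%), flagged nonspecific or cytotoxic effects.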
# CRE Fsk mod = modulators of forskolin-stimulated CRE signaling in CHO cells; CHO CRE-bla reporter (cAMP response element driving beta-lactamase), forskolin EC10, beta-lactamase ratio; Potency, µM (series often up to 38.2 µM), without a hit: top-dose activity change, negative = inhibition, most hits filed as activators; 2.5% of 71,000 active; AID 662; active = well fitted activation curve with a large enough effect in the signal ratio, with a control signal flat, not every such curve was filed as active; inconclusive = small, poorly fitted or top-dose-only effect, or effect the other way, or a change in a side signal; the % refers to the signal ratio; note: potency is the fitted concentration of half-maximal effect; % of control where 0% means no effect
#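 CRE-bla CHO cells stimulated with EC10 NKH 477 (water-soluble forskolin) and compound titrations, 3 h at 37C; beta-lactamase read with CCF4 after 2 h at room temperature. Activity from 460/530 nm emission ratio, AC50 values for positive or negative modulation.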
# Imprint erasure = inducers of genomic imprint erasure in mouse ES cells. mouse ES Peg3-LacZ reporter, beta-gal luminescence, 40 h. Potency, µM (top dose mostly 60.7 µM), for inactives: at the highest dose activity change, positive = activation, hits mostly activators. 0.02% of 110,000 active. AID 1948; note: potency is the fitted concentration of half-maximal effect
#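 Each well holds 300 Peg3LacZ-Neo (maternal) female ES cells incubated 40 h at 37C, 5% CO2. LacZ is measured by BetaGlo luminescence, with AC50 and maximum efficacy derived from dose-response curves.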
# Epigenetic mod = derepresses silenced GFP locus in mouse C127i cells; Potency, µM (titrated, usually from 46.1 µM), inactives show at the top dose GFP derepression (activation); mouse C127i GFP locus derepression, cytometry, 30 h; 0.09% of 68,000 active; note: % of control where 0% means no effect
#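 Derepression screen: silenced CMV-GFP reporter in murine C127i cells, 30 h compound incubation at 37 C, washed cells imaged by laser-scanning cytometer to enumerate GFP-expressing objects of 20 to 120 um.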
# CHO via 24h = cytotoxicity in CRE-bla CHO cells at 24 h. CRE-bla CHO viability, ATP luminescence, 24 h. shares compounds with CRE Fsk mod. activity, negative = viability loss, % at 46.1 µM. 120 tested, under 10 active. AID 905
# CHO via 40h = CHO cell toxicity at 40 h by ATP luminescence; Potency, µM, inactives show max response, usual class: inhibitors; CRE-bla CHO viability, ATP luminescence, 40 h; 120 tested, under 10 active; shares compounds with CRE Fsk mod
# CREB luc CRC = confirmation of CRE signaling potentiators in HEK293 CREB reporter cells. HEK293 CRE-luc2P, NKH477 EC10 potentiation, luminescence, 4 h. 80% of 120 active. shares compounds with CRE Fsk mod. Potency, µM (highest dose often 38.3 µM), inactives show top-dose activity, positive = activation, actives largely listed as activators
# Numbers without * were called inactive; u = inconclusive; x = no result given; [ ] = another dose, or the depositor's remark. This is one part of a sample in which hits are shown more often than they occur. Unless noted, calls come from the whole dose curve; as a rule, active = well fitted curve in the direction sought with a large enough effect; inconclusive = small, poorly fitted or top-dose-only effect, or another doubt; inactive = no such curve, though single readings can be large; an effect the other way counts as inactive or inconclusive.
SMILES,HBB splice mod,IkB sig inh,CRE Fsk mod,Imprint erasure,Epigenetic mod,CHO via 24h,CHO via 40h,CREB luc CRC
Cc1cc(C)nc(N2CCN(c3nc(C)nc4c3oc3ccccc34)CC2)n1,2.3%[57.5 µM],-2.1%,0.1%,-5.8%,-2.2%,4.5,-5.2%,3.16µM*
CCCN(CCC)CCNC(=O)c1cc2c(=O)n(C)c3ccccc3c2n1C,-0.8%,-0.1%,18.6%,-15.3%,x,-10.3,-11.4%,12.6µM*
O=c1[nH]c(SCc2ccccc2Cl)nc2c1cnn2-c1ccccc1,-0.4%,-3.9%,0.794µM*,-14.7%,x,-18.5,-20.9%,6.31µM*
COc1cccc(CNC(=O)CSc2ncc3c(n2)-c2cc(Cl)ccc2N(C)S3(=O)=O)c1,x,-5.0%,x,-10.4%[10.9 µM],x,x,x,x
CCc1nc(N)c(C#N)c(-c2ccc(OC)c(OC)c2)c1C,x,-1.0%,u,-6.0%,-1.9%,x,x,x
COC(=O)c1ccc(CSc2ccc3nnc(-c4cccc(F)c4)n3n2)o1,-0.5%,u,7.94µM*,-21.0%,x,-13.6,-17.5%,12.6µM*
Cc1ccc(-n2ncc3c(=O)[nH]c(SCC(=O)N4CCOCC4)nc32)cc1,-2.1%,-0.8%,18.7%,14.7%,-1.4%,4.3,1.6%,u
COc1ccc(NC(=O)c2oc3ccccc3c2NC(=O)Cc2coc3cc(C)ccc23)cc1,x,u,x,-35.4%[10.9 µM],x,x,x,x
CCOc1ccc(-c2cc(CCCC(=O)Nc3cc(OC)ccc3OC)no2)cc1,-1.2%,u,u,-8.5%,-2.1%,x,x,x
CCCN(CCC)c1nc2ccccc2n2c(C)nnc12,-0.4%,-4.5%,0.1%,-27.0%,-0.7%,-9.6,-21.1%,10µM*
N#Cc1cccc(-c2nc(N3CCNCC3)c3ccccc3n2)c1,-0.4%,-2.9%[11.4 µM],u,-21.9%,-5.1%[9.22 µM],x,x,x
Cn1nc(-c2ccc(N3CCOCC3)c(NS(=O)(=O)c3ccccc3)c2)c2ccccc2c1=O,0.7%,2.3%,2µM*,-10.6%,-4.4%,u,u,u
CCOC(=O)C(C)Sc1nc2c(cnn2-c2ccc(C)cc2)c(=O)[nH]1 (centres undefined),-1.4%,-0.5%,u,-19.1%,-1.4%,x,x,x
COc1ccc(-c2nc(C#N)c(N3CCCCCC3)o2)cc1,-0.8%,1.1%,u,-16.8%,3.8%,x,x,x
CN1C(=O)NC(c2ccccc2)C2=C1CN(Cc1ccccc1)C2=O (centres undefined),x,x,x,x,-2.6%[20.6 µM],-2.9,-1.0%,20.9%
CC1CCc2c(sc3nc(C4CC4)nc(SCC(=O)NCc4ccco4)c23)C1 (centres undefined),x,-1.6%,-0.7%,15.4%,-2.7%,3.1,-2.4%,7.7%
Cc1c2c(nc3c(C(=O)NC4CC4)cnn13)CCCC2,0.4%,-2.8%,12.6µM*,-32.1%,0.0%,x,x,x
COCc1cc(=O)[nH]c(Nc2nc(C)c3ccc(C)cc3n2)n1,x,-0.1%,8.0%,-7.8%,-1.3%,-6.2,-25.9%,u
CCn1cc(C(=O)Nc2ccc3c(c2)OCCO3)c2cc(OC)c(OC)cc2c1=O,-0.1%,u,1.26µM*,-4.8%,x,-8.4,-18.3%,0.708µM*
CCc1nnc(NC(=O)CSc2nnc3c4ccccc4n(C)c3n2)s1,0.0%[57.5 µM],-0.7%,-2.5%,-6.8%,3.7%,x,x,x
CCCSc1nc2c(c(=O)[nH]c(=O)n2C)n1Cc1ccc(C)cc1,0.6%[0.369 µM],0.6%,21.6%,10.9%,0.0%,x,x,x
C=CCn1c(SCC(=O)Nc2sccc2C(N)=O)nc2sc(C)c(C)c2c1=O,-0.5%[57.5 µM],0.4%,2µM*,-18.8%,-1.6%,u,u,3.98µM*
